Positions count from the first letter of the chain named. Over roughly 16,000 sequences, “ka relative to ugcaugu” has its median near 0.096; the highest 2% begin near 0.35. The sample holds the highest values, similar sequences and a random draw of the others, so the mix is not that of the screen.

The results in this text go back to paper PMC9911399, “Two distinct binding modes provide the RNA-binding protein RbFox with extraordinary sequence specificity”.

Sequences and labels used below:
T1: RBFOX1 RRM RbFoxmut (Fox-RRM*) (Homo sapiens, UniProt Q9NWB1 109-208, R118D;E147R;N151S;E152T)
T1 sequence: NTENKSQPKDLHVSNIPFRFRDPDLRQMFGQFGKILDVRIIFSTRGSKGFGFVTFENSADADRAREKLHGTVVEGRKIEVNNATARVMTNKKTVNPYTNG

B1: GGUUCAA (DNA:RNA)
RNA: GGGAGACCGGAAUUCAGAUUGUCCGGUUCAAUUAAAUCCCGUCGUAGCCACCA
DNA 1: CAATCTGAATTCCGGTCTCCC
DNA 2: TGGTGGCTACGACGGGATT
B2: CCGCUAC (DNA:RNA)
RNA: B1 RNA with G25C, G26C, U27G, U28C, C29U, A31C
DNA 1: CAATCTGAATTCCGGTCTCCC
DNA 2: TGGTGGCTACGACGGGATT
B3: UGUACUC (DNA:RNA)
RNA: B1 RNA with G25U, U28A, A30U, A31C
DNA 1: CAATCTGAATTCCGGTCTCCC
DNA 2: TGGTGGCTACGACGGGATT
B4: ACGAAGA (DNA:RNA)
RNA: B1 RNA with G25A, G26C, U27G, U28A, C29A, A30G
DNA 1: CAATCTGAATTCCGGTCTCCC
DNA 2: TGGTGGCTACGACGGGATT
B5: UUCGCAG (DNA:RNA)
RNA: B1 RNA with G25U, G26U, U27C, U28G, A31G
DNA 1: CAATCTGAATTCCGGTCTCCC
DNA 2: TGGTGGCTACGACGGGATT
B6: GACGGCA (DNA:RNA)
RNA: B1 RNA with G26A, U27C, U28G, C29G, A30C
DNA 1: CAATCTGAATTCCGGTCTCCC
DNA 2: TGGTGGCTACGACGGGATT
B7: AUUGGAU (DNA:RNA)
RNA: B1 RNA with G25A, G26U, U28G, C29G, A31U
DNA 1: CAATCTGAATTCCGGTCTCCC
DNA 2: TGGTGGCTACGACGGGATT
B8: CUGUUGU (DNA:RNA)
RNA: B1 RNA with G25C, G26U, U27G, C29U, A30G, A31U
DNA 1: CAATCTGAATTCCGGTCTCCC
DNA 2: TGGTGGCTACGACGGGATT
B9: UGUUUUU (DNA:RNA)
RNA: B1 RNA with G25U, C29U, A30U, A31U
DNA 1: CAATCTGAATTCCGGTCTCCC
DNA 2: TGGTGGCTACGACGGGATT
B10: CUGUUUG (DNA:RNA)
RNA: B1 RNA with G25C, G26U, U27G, C29U, A30U, A31G
DNA 1: CAATCTGAATTCCGGTCTCCC
DNA 2: TGGTGGCTACGACGGGATT
B11: UGUGUUU (DNA:RNA)
RNA: B1 RNA with G25U, U28G, C29U, A30U, A31U
DNA 1: CAATCTGAATTCCGGTCTCCC
DNA 2: TGGTGGCTACGACGGGATT
B12: CUGUGUG (DNA:RNA)
RNA: B1 RNA with G25C, G26U, U27G, C29G, A30U, A31G
DNA 1: CAATCTGAATTCCGGTCTCCC
DNA 2: TGGTGGCTACGACGGGATT
B13: UGUCCGU (DNA:RNA)
RNA: B1 RNA with G25U, U28C, A30G, A31U
DNA 1: CAATCTGAATTCCGGTCTCCC
DNA 2: TGGTGGCTACGACGGGATT
B14: ACCUGUG (DNA:RNA)
RNA: B1 RNA with G25A, G26C, U27C, C29G, A30U, A31G
DNA 1: CAATCTGAATTCCGGTCTCCC
DNA 2: TGGTGGCTACGACGGGATT
B15: CUGUGUU (DNA:RNA)
RNA: B1 RNA with G25C, G26U, U27G, C29G, A30U, A31U
DNA 1: CAATCTGAATTCCGGTCTCCC
DNA 2: TGGTGGCTACGACGGGATT
B16: CUGUCGU (DNA:RNA)
RNA: B1 RNA with G25C, G26U, U27G, A30G, A31U
DNA 1: CAATCTGAATTCCGGTCTCCC
DNA 2: TGGTGGCTACGACGGGATT
B17: CCCUGUG (DNA:RNA)
RNA: B1 RNA with G25C, G26C, U27C, C29G, A30U, A31G
DNA 1: CAATCTGAATTCCGGTCTCCC
DNA 2: TGGTGGCTACGACGGGATT
B18: UGUGUGU (DNA:RNA)
RNA: B1 RNA with G25U, U28G, C29U, A30G, A31U
DNA 1: CAATCTGAATTCCGGTCTCCC
DNA 2: TGGTGGCTACGACGGGATT
B19: UGUUUGU (DNA:RNA)
RNA: B1 RNA with G25U, C29U, A30G, A31U
DNA 1: CAATCTGAATTCCGGTCTCCC
DNA 2: TGGTGGCTACGACGGGATT
B20: AAGACCU (DNA:RNA)
RNA: B1 RNA with G25A, G26A, U27G, U28A, A30C, A31U
DNA 1: CAATCTGAATTCCGGTCTCCC
DNA 2: TGGTGGCTACGACGGGATT

The target in the experiment is T1, RBFOX1 RRM RbFoxmut (Fox-RRM*). As to the kind of experiment: EMSA; HiTS-Eq, 1 nM pool, 10 min; buffer printed only for the single-RNA assays: 10 mM Tris pH 7.5, 150 mM NaCl, 3.4 mM EDTA, 0.001% NP-40, 30 C. The settings on record: tags: His6 N-terminal (pET28a); label: 5' 32P. In a few lines:
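Purified RbFox RRM, wild type or mutant, was incubated for 10 min in 50 µL with 1 nM of a 5′-radiolabelled RNA pool carrying 7 randomized nucleotides, whose flanks were annealed to DNA oligonucleotides, over a series of increasing protein concentrations. Unbound RNA was resolved on 8% native PAGE, cut out, reverse-transcribed, barcoded by PCR and sequenced on an Illumina HiSeq 2500. Relative association constants were derived from changes in read counts for each RNA species versus the control reaction and normalised to the cognate motif.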
For orientation: In EMSA bound probe runs differently from free probe, usually more slowly.
Consider B1, for which the binding signal was 0.0825 KA relative to UGCAUGU.

For the molecule B2, the binding signal is 0.129 KA relative to UGCAUGU.

Take B3: the binding signal was 0.0695 KA relative to UGCAUGU.

As to B4, the binding signal is 0.105 KA relative to UGCAUGU.

Consider B5, for which the binding signal is 0.0914 KA relative to UGCAUGU.

In the case of B6, the binding signal is 0.149 KA relative to UGCAUGU.

For the molecule B7, the binding signal was 0.0952 KA relative to UGCAUGU.

With B8, the binding signal is 0.166 KA relative to UGCAUGU.

In the case of B9, the binding signal was 0.0878 KA relative to UGCAUGU.

On to B10, for which the binding signal was 0.75 KA relative to UGCAUGU.

B11: the binding signal is 0.115 KA relative to UGCAUGU.

In the case of B12, the binding signal is 0.388 KA relative to UGCAUGU.

With B13, the binding signal was 0.147 KA relative to UGCAUGU.

For the molecule B14, the binding signal is 0.139 KA relative to UGCAUGU.

As to B15, the binding signal is 0.14 KA relative to UGCAUGU.

Consider B16, for which the binding signal was 0.138 KA relative to UGCAUGU.

Take B17: the binding signal was 0.138 KA relative to UGCAUGU.

Turning to B18, the binding signal was 0.366 KA relative to UGCAUGU.

As for B19, the binding signal was 0.549 KA relative to UGCAUGU.

On to B20, for which the binding signal is 0.0678 KA relative to UGCAUGU.
